TRPML1 inh: human mucolipin-1 channel inhibition. Q9GZU1. TRPML1-inducible cells, Ca2+ dye fluorescence, FDSS; active compounds read low; inhibition of EC80 agonist-evoked calcium signal. activity change, negative = inhibition, % (concentration not given with the values). 390,000 tested, 0.02% active; in the data active means activity change below about -50%; inconclusive means between about -30% and that limit;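 further: stimulus is agonist 54-4 at its EC80 concentration; on the % scale 0 is the no-effect control and ±100 the full control effect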
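Tet-induced TRPML1-DL cells loaded with Ca8 no-wash calcium dye were read kinetically on FDSS. Compound addition was followed by EC80 agonist 54-4 (4 uM final); inhibition was read over 110 s.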
TRPML1 ag: activates the human TRPML1 channel; activation, % (test concentration not listed); TRPML1-expressing cells, Ca2+ dye fluorescence, FDSS; 410,000 tested, 0.12% active; Q9GZU1; in the data active means activation above about 50%; inconclusive means mostly about 30% to 49%; further: 0% is about no effect
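Cells: TRPML1-DL, 1X Tet inducer, ~16 h at 37 degrees C/5% CO2. Dye: ABD Ca8 no-wash + quencher, 45-90 min RT. Read: 10 s baseline, compound add, 110 s agonist phase; 54-4 EC80 (4uM final), 110 s antagonist phase.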
TRHR enhancer-1: allosteric enhancers of human TRH receptor; TRHR cells, fluo-8 calcium fluorescence, EC20 TRH enhancement; enhancement, % at 2 µM; 360,000 tested, 0.66% active; AID 493056; in the data active means enhancement above about 30%; further: 0% is about no effect
Target sequence (P34981 whole entry, looked up): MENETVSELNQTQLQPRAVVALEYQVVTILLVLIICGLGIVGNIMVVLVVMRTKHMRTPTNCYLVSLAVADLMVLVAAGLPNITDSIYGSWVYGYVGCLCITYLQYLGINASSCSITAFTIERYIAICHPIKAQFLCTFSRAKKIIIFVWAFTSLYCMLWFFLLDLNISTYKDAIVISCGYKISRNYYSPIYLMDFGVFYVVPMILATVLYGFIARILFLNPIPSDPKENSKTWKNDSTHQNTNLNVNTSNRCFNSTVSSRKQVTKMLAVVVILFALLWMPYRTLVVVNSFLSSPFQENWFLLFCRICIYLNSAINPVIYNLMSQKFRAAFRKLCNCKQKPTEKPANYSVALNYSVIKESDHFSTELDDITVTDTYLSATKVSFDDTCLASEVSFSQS
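Enhancer read-out: after compound pinning and an initial kinetic agonist-mode read, an EC20 of TRH (10 nM final) was injected and fluo-8 calcium signal (Ex 480/Em 530) followed at 1 s/cycle for 100 cycles in TRHR-expressing cells.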
TRHR agonist-1: TRH receptor (human) agonism; TRHR cells, calcium flux fluo-8, FDSS agonist mode; AID 493084; activation, % at 2 µM; 360,000 tested, 0.18% active; in the data active means activation above about 30%; further: 0% is about no effect
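Read-out: compound-evoked intracellular calcium rise in TRHR cells, fluo-8 dye, kinetic FDSS fluorescence at 1 s/cycle following a 10-cycle baseline. Cells cultured overnight before dye loading (30 min–1.5 h, RT).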
TSG101-PTAP inh: blocks PTAP/TSG101 interaction to inhibit HIV-1 budding | Fluorescence polarization, FITC-PTAP peptide / Tsg101 binding | Potency, µM (highest dose often 115 µM), inactives show at the highest dose activity change, negative = inhibition, actives largely listed as inhibitors | 340,000 tested, under 10 active; active means well fitted inhibition curve with a large enough effect in the main read-out, with a control signal flat, not every such curve was filed as active; inconclusive means small, poorly fitted or top-dose-only effect, or effect the other way, or a change in a side signal; inactive means no such curve, though single readings can be large or run the other way; further: potency means the concentration at half of the fitted maximal effect; % of control where 0% means no effect
Target sequence (Q99816 whole entry, looked up): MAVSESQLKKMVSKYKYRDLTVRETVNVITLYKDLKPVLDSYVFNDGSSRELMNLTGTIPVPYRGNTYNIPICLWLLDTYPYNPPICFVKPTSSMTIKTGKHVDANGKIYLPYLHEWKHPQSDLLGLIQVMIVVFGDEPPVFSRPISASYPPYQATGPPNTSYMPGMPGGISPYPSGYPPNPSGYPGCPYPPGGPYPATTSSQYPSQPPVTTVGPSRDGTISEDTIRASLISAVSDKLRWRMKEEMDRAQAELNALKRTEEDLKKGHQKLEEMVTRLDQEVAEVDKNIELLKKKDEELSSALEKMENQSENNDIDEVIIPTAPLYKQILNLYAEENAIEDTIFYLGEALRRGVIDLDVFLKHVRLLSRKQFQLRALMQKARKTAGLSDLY
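Steps: Tsg101 binding domain dispensed (10 uM final), compounds pinned in DMSO, FITC-labeled PTAP-motif peptide added (50 nM final); after 20 min binding at room temperature, polarization measured.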
TRHR enhancer-2: confirmation of human TRH receptor allosteric enhancers. TRH receptor cell assay, enhancer confirmation qHTS. shares compounds with TRHR enhancer-1. activity change, negative = inhibition, % at 46.1 µM. AID 493076. 970 tested, under 10 active;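 further: compound effect scored on response to added TRH at EC20 of 10 nM; 0% is about no effect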
TRHR agonist-2: human TRH receptor agonism confirmation; shares compounds with TRHR enhancer-1; Potency, µM (titrated, usually from 46.1 µM), for the others: top-dose activation, usual class: activators; TRHR-expressing cells, agonist activation read-out; AID 493078; 970 tested, 8% active; further: potency means the concentration at half of the fitted maximal effect; 0% is about no effect; nearly all actives have a fitted effect of over 75% in size
The depositor's hits bear a star; ? = inconclusive; / = not tested or not shown. Hits are enriched below; roughly 0.81% of the tested compounds scored in any of these assays. Unless noted, the call rests on the fitted dose curve; in most records, active means well fitted curve in the direction sought with a large enough effect; inconclusive means small, poorly fitted or top-dose-only effect, or another doubt; inactive means no such curve, though single readings can be large; an effect the other way counts as inactive or inconclusive.

SMILES	TRPML1 inh	TRPML1 ag	TRHR enhancer-1	TRHR agonist-1	TSG101-PTAP inh	others
Nc1ccc2ccc3cccc[n+]3c2c1	-7.1	86.7*	9.2	65.1*	?
COc1ccccc1-n1c(/C=C/c2ccc(O)cc2)nc2ccccc2c1=O	30.5	2.8	38.6*	0.7	-2.5%
COc1ccccc1-n1c(/C=C/c2ccccc2)nc2ccccc2c1=O	9.4	2.6	4.7	0.6	/
O=C(CN1CCOCC1)c1cccc([N+](=O)[O-])c1	/	-0.1	/	/	/
Fc1ccccc1N1CCN(Cc2c(F)cccc2F)CC1	-7.5	1.5	37.5*	-1.2	-0.3%
C[C@H]1CC[C@@H]2[C@@H](C)[C@H]3C(C[C@H]4C5CC[C@H]6C[C@@H](O)CC[C@]6(C)C5CC[C@]34C)N2C1 (stereo not given in full)	-5.4	0.0	/	/	/
C[C@@H](C1CC[C@@]2(O)C3=CC(=O)[C@@H]4C[C@@H](O)[C@@H](O)C[C@]4(C)[C@H]3CC[C@]12C)[C@H](O)CCC(C)(C)O (stereo not given in full)	43.4	0.7	/	/	/
NNC(=O)c1ccc(O)cc1	-13.2	0.2	46.6*	0.0	-6.5%	TRHR enhancer-2=12.5;TRHR agonist-2=-0.7%
CC(C)CNP(=S)(c1ccccc1)C(C)(C)C (stereo not given)	/	/	43.1*	0.3	2.6%	TRHR enhancer-2=-10.9;TRHR agonist-2=1.2%
O=P1(Oc2ccccc2)CC=CC(COC(c2ccccc2)(c2ccccc2)c2ccccc2)O1 (stereo not given)	-12.6	1.4	/	/	/
COC[C@H]1OC(=O)c2coc3c2[C@@]1(C)C1=C(C3=O)C2CCC(=O)[C@@]2(C)C[C@H]1OC(C)=O (stereo not given in full)	/	0.4	/	/	/
Cn1c(O)c(/C=C/C=Nc2ccccc2)c(=O)n(C)c1=S	9.9	28.1	16.6	44.6*	10.3%	TRHR enhancer-2=-10.5;TRHR agonist-2=30.0%
O=C(CCl)c1ccc(O)c(O)c1	/	-0.5	/	/	/
O=C(c1cc(F)ccc1F)C1CCCN(Cc2cc(Cl)ccc2O)C1 (stereo not given)	11.3	3.0	34.4*	-0.2	-2.5%
C[C@H]1CCCC=CC2C[C@H](O)C[C@@H]2[C@H](O)C=CC(=O)O1 (stereo not given in full)	/	-0.2	/	/	/
COc1cc(/C=C/c2nc3ccccc3c(=O)n2-c2ccccc2O)ccc1O	-23.8	6.8	9.6	36.3*	-5.5%
O=c1cc(C(F)(F)F)c2cc3c4c(c2o1)CCCN4CCC3	-1.1	106.0*	5.8	239.6*	?
Oc1ccc(Cl)cc1CN1CCN(Cc2ccccc2)CC1	-2.5	2.0	31.2*	0.7	-6.9%
CC(C)NC(C)C(=O)c1ccc2ccccc2c1 (stereo not given)	8.0	0.1	37.3*	0.7	1.3%
O=[N+]([O-])c1ccc(N2CCCCCC2)c2nonc12	-21.4	110.2*	15.2	142.1*	?
CC1(C)OC(c2ccccc2)=C/C(=C/C=C2C(=O)NC(=S)NC2=O)O1	-18.8	?	-9.2	11.4	17.1%
C=Cn1c(P(=S)(N2CCOCC2)N2CCOCC2)cc2c1CCCC2	-4.2	68.0*	-3.1	0.5	0.7%
C=CCn1c(O)c(/C(C)=N/NC(=S)Nc2ccccc2)c(=O)[nH]c1=O	-1.4	2.0	-2.4	-0.8	-9.6%
O=[N+]([O-])c1ccc(NCc2ccc(Cl)cc2)c2ccncc12	2.5	0.0	5.6	0.8	-2.5%
CC(C)(C)P(=O)(NCc1ccccc1)c1ccccc1 (stereo not given)	-6.5	2.2	4.6	2.5	-4.9%
SMILES	TRPML1 inh	TRPML1 ag	TRHR enhancer-1	TRHR agonist-1	TSG101-PTAP inh	others
Cc1ccc(C(=O)CN2CCOCC2)cc1	/	-0.8	/	/	/
O=C(Nc1ccc(Br)cc1C(=O)c1ccccc1)c1ccccc1	-18.5	-0.9	1.7	-0.4	/
COC1=C(C)C(=O)c2c(c(COC(N)=O)c3n2C[C@@H]2[C@@H]3N2C)C1=O (stereo not given in full)	/	-0.4	/	/	/
COC(=O)C1=C(c2ccc(F)cc2OCc2ccccc2)C[C@@H]2CC[C@H]1N2C(=O)N1CCC(O)CC1	-7.1	-0.8	36.6*	0.4	-0.6%
CC(C(=O)c1ccc2ccccc2c1)N1CCCCC1 (stereo not given)	17.3	0.3	-0.3	0.0	-5.3%
O=C(Nc1ccc(Br)cc1C(=O)c1ccccc1Cl)c1ccccc1F	-24.4	77.4*	-3.4	0.1	/
O=[N+]([O-])c1ccc(NCc2ccccc2)c2nonc12	-16.9	77.5*	-27.9	215.0*	?
CC1(C)N([O])C(c2ccc(C(=O)O)cc2)=[N+]([O-])C1(C)C	/	-0.7	/	/	/
CN1/C(=C\C=C2C(=O)NC(=S)NC2=O)C(C)(C)c2ccccc21	-17.7	116.7*	6.2	174.6*	?
Cc1cc2c(C(F)(F)F)cc(=O)oc2c2c1NCCC2	-1.6	?	21.4	90.8*	?
O=C(CN1CCOCC1)c1ccc2ccccc2c1	/	-0.6	/	/	/
Cc1ccccc1-n1c(O)c(/C=C/C=Nc2ccccc2)c(=O)[nH]c1=O	3.4	8.5	-1.6	32.0*	?	TRHR enhancer-2=?;TRHR agonist-2=20.6µM*
CN1CCN(c2ccc(N)cc2)CC1	7.9	-0.7	88.6*	0.5	-3.2%	TRHR enhancer-2=1.8;TRHR agonist-2=-0.3%
CCCCn1c(O)c(/C(C)=N/NC(=O)Nc2ccccc2)c(=O)[nH]c1=O	8.2	1.0	35.1*	0.1	0.5%
NCC(=O)c1cccc([N+](=O)[O-])c1	/	-0.2	/	/	/
NCC(=O)c1ccc(Br)cc1	/	0.3	/	/	/
Cc1ccc(-c2nc3ccccc3c(=O)n2-c2ccc(O)cc2)cc1	-8.2	1.5	-2.8	-0.5	0.2%
C=CCn1c(=O)/c(=C\c2ccccn2)s/c1=C(/C#N)C(=O)NCC1CCCO1 (stereo not given)	20.0	-0.4	-9.5	46.3*	-10.7%	TRHR enhancer-2=-0.8;TRHR agonist-2=?
O=c1c2ccccc2nc(-c2ccccc2)n1-c1ccc(O)cc1	?	1.4	46.5*	0.1	-4.8%	TRHR enhancer-2=3.9;TRHR agonist-2=-0.7%
O=C1NC(=O)C(=C/C=C/c2coc3ccc(Br)cc3c2=O)C(=O)N1	/	/	9.7	41.3*	/
C[n+]1c(-c2ccccc2)c2cc(N)ccc2c2ccc(N)cc21	10.1	-0.2	-5.9	5.1	-21.8%
COc1cc(/C=C/c2nc3ccccc3c(=O)n2-c2cccc(O)c2)ccc1O	-12.3	1.1	-0.6	7.5	-0.1%
Cc1cccc(-n2c(O)c(/C=C/C=Nc3ccccc3)c(=O)[nH]c2=O)c1	33.1	16.3	-1.8	18.7	36.8%
C=C1C=C(C(F)F)n2ncc(C(=O)NCc3ccccc3F)c2N1	/	-0.9	/	/	/

Compound activity: PubChem BioAssay, National Center for Advancing Translational Sciences (NCATS)
